Screens: PubChem BioAssay, National Center for Advancing Translational Sciences (NCATS)
PLK1 PBD block: qHTS for Inhibitors of PLK1-PDB (polo-like kinase 1 - polo-box domain): Primary Screen. Serine/threonine-protein kinase PLK1 (Homo sapiens), P53350. Plk1 PBD binding of FITC phosphopeptide, fluorescence polarization. Potency, µM, for inactives: max response, negative = inhibition, most hits filed as inhibitors. 2.8% of 360,000 active; note: series mostly up to about 57 µM; % is set by controls: 0 for no effect and ±100 for the full control effect; nearly all actives have a fitted effect of over 65% in size
VDR inhibitor: Inhibitors of the vitamin D receptor (VDR): qHTS; VDR-SRC2-3 peptide fluorescence polarization, 2 h; Potency, µM, for the others: max response, negative = inhibition, usual class: inhibitors; 0.93% of 400,000 active; note: % is set by controls: 0 for no effect and ±100 for the full control effect
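VDR–SRC2-3 interaction, FP format. Cmpds 23 nl via pintool, brief spin, 2 h ambient incubation.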
GCN5L2 inh: qHTS Assay for Inhibitors of GCN5L2; Potency, µM (top dose mostly 58.9 µM), for inactives: at the top dose activity change, negative = inhibition, actives largely listed as inhibitors; Histone acetyltransferase KAT2A (Homo sapiens), Q92830; GCN5L2 HAT assay, ThioGlo1 CoA-SH fluorescence; 0.21% of 390,000 active; note: % is set by controls: 0 for no effect and ±100 for the full control effect
Target sequence (Q92830 whole entry, looked up): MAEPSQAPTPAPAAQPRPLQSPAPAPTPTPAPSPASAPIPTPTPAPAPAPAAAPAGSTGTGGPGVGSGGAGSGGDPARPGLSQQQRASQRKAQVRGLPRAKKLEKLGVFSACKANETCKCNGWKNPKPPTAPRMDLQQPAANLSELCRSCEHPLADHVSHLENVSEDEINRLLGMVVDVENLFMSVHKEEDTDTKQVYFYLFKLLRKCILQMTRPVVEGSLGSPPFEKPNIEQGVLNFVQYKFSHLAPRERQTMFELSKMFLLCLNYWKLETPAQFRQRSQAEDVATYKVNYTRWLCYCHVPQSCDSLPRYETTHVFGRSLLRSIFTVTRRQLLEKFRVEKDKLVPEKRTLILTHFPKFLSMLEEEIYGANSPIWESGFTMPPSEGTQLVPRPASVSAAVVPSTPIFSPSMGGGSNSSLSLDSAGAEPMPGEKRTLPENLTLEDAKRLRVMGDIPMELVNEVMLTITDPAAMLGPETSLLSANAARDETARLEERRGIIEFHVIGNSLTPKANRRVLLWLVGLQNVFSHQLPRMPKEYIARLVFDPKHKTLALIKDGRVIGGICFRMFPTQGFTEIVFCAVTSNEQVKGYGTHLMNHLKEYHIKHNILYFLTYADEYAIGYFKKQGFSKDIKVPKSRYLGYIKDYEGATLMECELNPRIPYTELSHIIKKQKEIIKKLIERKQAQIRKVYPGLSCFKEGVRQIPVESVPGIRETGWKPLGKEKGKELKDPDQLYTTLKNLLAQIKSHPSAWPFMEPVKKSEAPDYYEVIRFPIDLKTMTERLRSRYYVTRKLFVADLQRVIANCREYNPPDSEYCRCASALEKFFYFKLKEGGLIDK
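Preincubate 20nM GCN5L2 with compound 15 min, RT → add 50uM ThioGlo1 + 75uM H3(1-25) + 70uM acetyl-CoA → read fluorescence 0 and 20 min. Primary qHTS; fluorescent artifacts likely.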
USP1-UAF1 inh: Inhibitors of USP1/UAF1: Primary Screen. Ubiquitin carboxyl-terminal hydrolase 1 (Homo sapiens), O94782. recombinant USP1/UAF1, Ub-Rhodamine cleavage fluorescence. Potency, µM (highest dose often 57.1 µM), inactives show top-dose activity change, negative = inhibition, actives largely listed as inhibitors. 0.23% of 390,000 active; note: % is set by controls: 0 for no effect and ±100 for the full control effect; nearly all actives have a fitted effect of over 60% in size
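1 nM enzyme complex + cpd, 15 min RT; start with Ub-Rho 150nM final; kinetic fluorescence ex 480/em 540, 6 reads q60 s. Buffer 50mM HEPES pH 7.8, 0.5mM EDTA, 0.1 mg/ml BSA, 1mM TCEP, 0.01% Tween-20.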
TSG101-PTAP inh: qHTS Assay for Iinhibitors of HIV-1 Budding by Blocking the Interaction of PTAP/TSG101 | Tumor susceptibility gene 101 protein (Homo sapiens), Q99816 | Fluorescence polarization, FITC-PTAP peptide / Tsg101 binding | Potency, µM (doses to about 115 µM), for inactives: at the top dose activity change, negative = inhibition, usual class: inhibitors | 340,000 tested, under 10 active | AID 493005, 2010; active = well fitted inhibition curve with a large enough effect in the main read-out, with a control signal flat, not every such curve was filed as active; inconclusive = small, poorly fitted or top-dose-only effect, or effect the other way, or a change in a side signal; inactive = no such curve, though single readings can be large or run the other way; note: % of control where 0% means no effect
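Compounds were pin-transferred onto Tsg101 binding domain (10 uM final) in HEPES pH 7.5 buffer, then FITC-PTAP peptide was added at 50 nM final. After 20 min at RT, polarization reported peptide displacement across a qHTS concentration series.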
* = called active by the depositor; ? = inconclusive; nt = no result shown. In the library only some 3% were active in any assay of this set; here they are far more common. Unless noted, calls come from the whole dose curve; as a rule, active = well fitted curve in the direction sought with a large enough effect; inconclusive = small, poorly fitted or top-dose-only effect, or another doubt; inactive = no such curve, though single readings can be large; an effect the other way counts as inactive or inconclusive. Potency is the fitted concentration of half-maximal effect.

SMILES	PLK1 PBD block	VDR inhibitor	GCN5L2 inh	USP1-UAF1 inh	TSG101-PTAP inh
O=C(NNC(=S)NC(=O)c1ccc(Br)cc1)c1ccc([N+](=O)[O-])cc1	?	?	?	-1%	1%
COc1ccc(-n2c(=O)c(-c3ccc(Cl)cc3)nc3cnc(N4CCOCC4)nc32)cc1	nt	40µM*	-13%	nt	nt
COc1cc(Cl)c(C)cc1NC(=O)CCc1c(C)nc2c3cccnc3nn2c1C	nt	1%	-1%	6%	nt
CN1C(=O)C2(C(C#N)=C(N)Oc3n[nH]c(-c4ccc(Cl)cc4)c32)c2ccccc21 (stereo unspecified)	-1%	-5%	-5%	1%	-1%
CCCC(=O)NC(C)c1nc2ccccc2n1Cc1ccccc1 (stereo unspecified)	nt	-9%	1%	?	nt
O=C(COc1ccc2c(c1)OCO2)Nc1nnc(Cc2ccccc2)s1	24µM*	?	-5%	-24%	2%
NS(=O)(=O)c1cc(C(=O)OCC(=O)c2ccc3c(c2)OCCO3)ccc1Cl	30µM*	-19%	-25%	-16%	1%
COc1ccc(OCC(=O)N/N=C/c2ccc(OC)c(OC)c2C(=O)O)cc1	2%	-8%	32%	-21%	-5%
CC(C)n1nnnc1SCC(=O)c1ccc2c(c1)OCCO2	30µM*	4%	0%	0%	-1%
COc1ccc(C(=O)/C=C/c2ccc(OCc3ccccc3)cc2)cc1CSCC(=O)O	24µM*	?	-4%	-23%	0%
CCOC(=O)C1CCN(C(=O)Nc2ccc3nc(-c4ccco4)c(-c4ccco4)nc3c2)CC1	12µM*	?	?	?	-14%
COc1ccc(C(=O)/C=C/c2ccccc2)c(O)c1	-22%	?	0%	-8%	-3%
CCOC(=O)C1=C(O)c2ccccc2C(=O)/C1=C\c1ccc(C)cc1	0.67µM*	?	-9%	?	-6%
NC(=O)C1CCCN(CC(=O)Nc2ccccc2C(=O)NC2CC2)C1 (stereo unspecified)	2%	6%	2%	-12%	-2%
Cc1ccc(Nc2cc(C)nc3nc(C)nn23)cc1	-17%	-8%	-2%	-6%	-2%
COc1ccccc1CC(=O)Nc1ccc2nc(Nc3cccc(Cl)c3)cc(C)c2c1	nt	4%	-15%	-24%	nt
COc1ccc(NC(=O)C(Cl)=C(Cl)Cl)cn1	1%	-20%	-5%	-17%	-3%
CCOc1ccc(C(c2c(O)nc(SC)n(C)c2=O)c2c(O)nc(SC)n(C)c2=O)cc1	12µM*	40µM*	-13%	-13%	1%
CCCC(C)c1nnc(NC(=O)CCS(=O)(=O)Cc2ccccc2)s1 (stereo unspecified)	13µM*	?	-15%	-3%	-3%
Cc1ccc(C(=O)c2oc3ccccc3c2NC(=O)c2cc(=O)c3ccccc3o2)cc1	nt	9%	-7%	-24%	nt
COc1ccc(/C=N/NC(=O)COc2ccc3ccccc3c2)c(C(=O)O)c1OC	27µM*	79µM*	3%	-7%	-1%
Cc1ccc2c(C)c(C(=O)N3CCC(c4nc5ccccc5s4)CC3)oc2c1C	nt	11%	-14%	-16%	nt
COc1ccc(C(c2nnnn2Cc2cccs2)N2CCN(c3ccc(F)cc3)CC2)cc1OC (stereo unspecified)	21µM*	-27%	-2%	-24%	-2%
S=C1NC2=C(CCC/C2=C\c2ccc(Cl)cc2)C(c2ccc(Cl)cc2)N1 (stereo unspecified)	?	?	-1%	-9%	1%
O=C(NC(=S)Nc1cccc2ncccc12)c1ccco1	-4%	-14%	17%	-19%	4%
SMILES	PLK1 PBD block	VDR inhibitor	GCN5L2 inh	USP1-UAF1 inh	TSG101-PTAP inh
COCCC(=O)N1CCC(Oc2ccc(C(=O)N3CCCC(OC)C3)cc2)CC1 (stereo unspecified)	27µM*	-12%	-5%	0%	-2%
O=C(NNS(=O)(=O)c1ccccc1)c1cccnc1	-17%	-10%	-6%	-18%	1%
COCCCC1CCN(C(=O)C2CCC(=O)N(Cc3ccccc3F)C2)CC1 (stereo unspecified)	2%	17%	0%	-14%	nt
Cc1ccc(S(=O)(=O)N2C(c3ccc(Cl)c(Cl)c3)CC=C(C(=O)O)C2c2ccc(Cl)cc2)cc1 (stereo unspecified)	27µM*	nt	nt	nt	nt
Clc1ccc(OCc2nn3c(-c4ccco4)nnc3s2)cc1	24µM*	-19%	-9%	-20%	-6%
CC(=O)C(=Nc1ccccc1Cl)NNc1ccc(Cl)cc1	-2%	45µM*	-16%	-10%	0%
Oc1ccc(/C=N/n2c(COc3ccccc3)n[nH]c2=S)cc1O	21µM*	-18%	-14%	-9%	0%
Cn1cc([N+](=O)[O-])c(C(=O)Nc2cc(Oc3ccccc3)cc([N+](=O)[O-])c2)n1	-15%	-10%	-6%	-16%	-2%
C=CCN1C(=O)/C(=C\c2ccco2)C(C(=O)OC)=C1C	2%	9%	-8%	-14%	-1%
[O-]/[N+](=C\c1ccco1)c1ccc(Cl)cc1	?	35µM*	-10%	-22%	-1%
Cc1cc(Cl)ccc1NC(=O)c1cccc(NC(=O)N2CCSc3ncccc32)c1	nt	5%	-8%	-9%	nt
Cc1nc2scc(-c3cccs3)c2c(=O)[nH]1	?	-3%	-4%	-17%	nt
O=S(=O)(NC(=S)c1ccccc1)c1ccccc1	?	-28%	nt	-7%	-3%
Nc1nnnn1/N=C/c1ccccc1C(F)(F)F	3.4µM*	-13%	-6%	-11%	0%
C=CCn1c(SCC)nc2sc3c(c2c1=O)CCc1ccccc1-3	-10%	-9%	-5%	-11%	-9%
CC(=O)CSc1nc2c(c(=O)[nH]c(=O)n2C)n1Cc1cccc(Br)c1	19µM*	-20%	-7%	-2%	-7%
COC(=O)c1c(-c2ccc(S(C)(=O)=O)cc2)sc2cc(OC)ccc12	?	-20%	?	-33%	-4%
CCCCN1C(=O)/C(=c2\sc3nc(=O)c(-c4ccccc4)nn3c2=O)c2ccccc21	27µM*	?	-24%	-21%	-4%
CC(=O)Nc1ccc(NC(=O)c2ccc3c(c2)NC(=O)c2ccccc2S3)cc1	nt	4%	-6%	?	nt
